# Laboratory results: paper PMC11062922 (Nature Chemical Biology, 2023)
# Read-outs that look alike come from different tables or passages of the source.
# What was measured:
# Parameters in all cases: species or system human, MV4-11 + K-562 + COLO205 + SK-N-BE2 + OVCAR-8
# [1] = system: ACVR1; settings: read-out: apparent Kd, compound concentrations: 100 nM and 1000 nM (sheet 'Samples'), n = 1
# [2] = system: CDK10; settings: read-out: apparent Kd, n = 1
# [3] = system: DDR1; settings: read-out: apparent Kd, n = 1
# [4] = system: MAP4K2; settings: read-out: apparent Kd, n = 1
# [5] = system: IKBKE; settings: read-out: apparent Kd, n = 1
# [6] = system: MAP4K3; settings: read-out: apparent Kd, n = 1
# [7] = system: RPS6KA1; settings: read-out: apparent Kd, n = 1
# [8] = system: SLK; settings: read-out: apparent Kd, n = 1
# [9] = system: TEC; settings: read-out: apparent Kd, n = 1
# [10] = system: TGFBR1; settings: read-out: apparent Kd, n = 1
# [11] = system: AKT3; settings: read-out: apparent Kd, compound concentrations: 100 nM and 1000 nM (sheet 'Samples'), n = 1
# [12] = system: AKT2; settings: read-out: apparent Kd, compound concentrations: 100 nM and 1000 nM (sheet 'Samples'), n = 1
# [13] = system: MAP4K5; settings: read-out: apparent Kd, compound concentrations: 100 nM and 1000 nM (sheet 'Samples'), n = 1
# [14] = system: NEK9; settings: read-out: apparent Kd, n = 1
# [15] = system: PIK3C2A; settings: read-out: apparent Kd, compound concentrations: 100 nM and 1000 nM (sheet 'Samples'), n = 1
# [16] = system: PIK3C3; settings: read-out: apparent Kd, n = 1
# [17] = system: PIM2; settings: read-out: apparent Kd, compound concentrations: 100 nM and 1000 nM (sheet 'Samples'), n = 1
# [18] = system: STK11; settings: read-out: apparent Kd, compound concentrations: 100 nM and 1000 nM (sheet 'Samples'), n = 1
# [19] = system: TP53RK; settings: read-out: apparent Kd, compound concentrations: 100 nM and 1000 nM (sheet 'Samples'), n = 1
# [20] = system: MAP2K2; settings: read-out: apparent Kd, compound concentrations: 100 nM and 1000 nM (sheet 'Samples'), n = 1
# [21] = compound concentrations:100 nM and 1000 nM (sheet 'Samples')
structure (smiles),measurement,setting,value
Cc1ccc(Nc2ccnc(Nc3ccc4c(c3)CS(=O)(=O)C4)n2)cc1O.Cl [GW579362A],potency estimated from few doses,[1]; CATDS: 3.1800553905839801E-2,1030 nM
same,potency estimated from few doses,"[2]; compound concentrations: 100 nM and 1000 nM (sheet 'Samples'), CATDS: 3.9153038455417302E-2",602 nM
CC(C)N1CCC(n2cnc(-c3ccc(F)cc3)c2-c2ccnc(N)n2)CC1 [SB-223132],potency estimated from few doses,[3]; [21],928 nM
Cc1cccc(-c2nc(Nc3ccncc3)c3sccc3n2)n1 [GW869641X],potency estimated from few doses,[4]; [21],669 nM
CNC(=O)c1ccccc1Nc1nc(Nc2ccc(N3CCOCC3)cc2)ncc1Cl.Cl [GSK1576028A],potency estimated from few doses,[5]; [21],1540 nM
same,potency estimated from few doses,[6]; [21],1670 nM
same,potency estimated from few doses,[7]; [21],683 nM
same,potency estimated from few doses,[8]; [21],1120 nM
same,potency estimated from few doses,[9]; [21],57.7 nM
same,potency estimated from few doses,[10]; [21],780 nM
O=C1N=C(NCCc2ccc(Cl)cc2)S/C1=C\c1ccc2ncccc2c1 [RO4498479-000],potency estimated from few doses,[1]; CATDS: 7.5426922392671601E-3,1230 nM
same,potency estimated from few doses,[11]; CATDS: 7.4016289423583202E-3,1320 nM
same,potency estimated from few doses,"[3]; compound concentrations: 100 nM and 1000 nM (sheet 'Samples'), CATDS: 7.1142371440619002E-3",1530 nM
same,potency estimated from few doses,"[7]; compound concentrations: 100 nM and 1000 nM (sheet 'Samples'), CATDS: 6.6850452112440202E-3",2010 nM
same,potency estimated from few doses,"[9]; compound concentrations: 100 nM and 1000 nM (sheet 'Samples'), CATDS: 9.3913889163932396E-3",646 nM
Cc1ccc2c(-c3ccncc3)c(-c3ccc(F)cc3)nn2c1.Cl [GW461484A],potency estimated from few doses,[2]; [21],1410 nM
Cc1cccc(Nc2nc(N[C@H]3CCCC[C@H]3N)ncc2C(N)=O)c1.Cl [GSK986310C],potency estimated from few doses,[4]; [21],2080 nM
Cn1ncc2c(N)ncnc21 [SKF-18267],potency estimated from few doses,[1]; CATDS: 5.7443356978904197E-3,627 nM
same,potency estimated from few doses,[12]; CATDS: 5.1088836681336602E-3,780 nM
same,potency estimated from few doses,"[3]; compound concentrations: 100 nM and 1000 nM (sheet 'Samples'), CATDS: 4.82198778497934E-3",876 nM
same,potency estimated from few doses,"[5]; compound concentrations: 100 nM and 1000 nM (sheet 'Samples'), CATDS: 4.4054249402622498E-3",1060 nM
same,potency estimated from few doses,"[4]; compound concentrations: 100 nM and 1000 nM (sheet 'Samples'), CATDS: 4.7977079984097802E-3",885 nM
same,potency estimated from few doses,"[6]; compound concentrations: 100 nM and 1000 nM (sheet 'Samples'), CATDS: 3.8804201859816102E-3",1450 nM
same,potency estimated from few doses,[13]; CATDS: 3.7006195337176699E-3,1650 nM
same,potency estimated from few doses,"[14]; compound concentrations: 100 nM and 1000 nM (sheet 'Samples'), CATDS: 5.3187042778019703E-3",722 nM
same,potency estimated from few doses,[15]; CATDS: 5.9586884702388498E-3,587 nM
same,potency estimated from few doses,"[16]; compound concentrations: 100 nM and 1000 nM (sheet 'Samples'), CATDS: 6.1778157574045199E-3",552 nM
same,potency estimated from few doses,[17]; CATDS: 4.10108684490637E-3,1260 nM
same,potency estimated from few doses,"[7]; compound concentrations: 100 nM and 1000 nM (sheet 'Samples'), CATDS: 4.0621123256608799E-3",1290 nM
same,potency estimated from few doses,"[8]; compound concentrations: 100 nM and 1000 nM (sheet 'Samples'), CATDS: 4.0721330084515098E-3",1280 nM
same,potency estimated from few doses,[18]; CATDS: 3.27350856558018E-3,2430 nM
same,potency estimated from few doses,"[9]; compound concentrations: 100 nM and 1000 nM (sheet 'Samples'), CATDS: 5.5600102138742497E-3",665 nM
same,potency estimated from few doses,"[10]; compound concentrations: 100 nM and 1000 nM (sheet 'Samples'), CATDS: 5.0317884305657503E-3",804 nM
same,potency estimated from few doses,[19]; CATDS: 3.61485371112703E-3,1760 nM
COc1cccc2c(-c3ccncc3)c(-c3ccc(F)cc3)nn12 [GW468513X],potency estimated from few doses,"[10]; compound concentrations: 100 nM and 1000 nM (sheet 'Samples'), CATDS: 4.1244315663660498E-2",1080 nM
O=C1NC(=O)C(N2CCc3ccccc32)=C1c1ccccc1Cl [SB-373598],potency estimated from few doses,[9]; [21],904 nM
Fc1ccc(-c2c(-c3ccncc3)[nH]c3cccnc23)cc1 [RO1153853-000],potency estimated from few doses,"[10]; compound concentrations: 100 nM and 1000 nM (sheet 'Samples'), CATDS: 5.3195917052411702E-2",1310 nM
CN1C[C@@H]2Cn3c(c(C4=C(c5cn(C)c6ccccc56)C(=O)NC4=O)c4ccccc43)C[C@H]2C1.Cl [RO0320234-001],potency estimated from few doses,[3]; [21],1520 nM
same,potency estimated from few doses,[9]; [21],1190 nM
Cl.ON=C1CCc2cc(-c3nc(C4CCNCC4)[nH]c3-c3ccncc3)ccc21 [SB-614067-R],potency estimated from few doses,[10]; [21],1170 nM
CCn1c(-c2nonc2N)nc2c(-c3ccccc3)ncc(OCCCN)c21.CCn1c(-c2nonc2N)nc2c(-c3ccccc3)ncc(OCCCN)c21.O=C(O)C(F)(F)F.O=C(O)C(F)(F)F [GSK260205A],potency estimated from few doses,[12]; CATDS: 4.8057080770149398E-2,339 nM
CCOC(=O)N1CCC(n2cnc(-c3ccc(F)cc3)c2-c2ccnc(N)n2)CC1 [SB-219952],potency estimated from few doses,"[3]; compound concentrations: 100 nM and 1000 nM (sheet 'Samples'), CATDS: 1.23341339187386E-2",531 nM
same,potency estimated from few doses,"[9]; compound concentrations: 100 nM and 1000 nM (sheet 'Samples'), CATDS: 8.8843344260598894E-3",1200 nM
COc1ccc(Nc2ncc(C#N)c(Nc3ccccc3C(N)=O)n2)cc1N1CCN(C)CC1.Cl [GSK1558669A],potency estimated from few doses,"[2]; compound concentrations: 100 nM and 1000 nM (sheet 'Samples'), CATDS: 6.1619993305959599E-3",1450 nM
same,potency estimated from few doses,"[3]; compound concentrations: 100 nM and 1000 nM (sheet 'Samples'), CATDS: 8.5132006877523293E-3",319 nM
same,potency estimated from few doses,"[5]; compound concentrations: 100 nM and 1000 nM (sheet 'Samples'), CATDS: 7.4158435365071704E-3",548 nM
same,potency estimated from few doses,"[6]; compound concentrations: 100 nM and 1000 nM (sheet 'Samples'), CATDS: 1.16453060646116E-2",123 nM
same,potency estimated from few doses,[13]; CATDS: 7.4217938627351198E-3,546 nM
same,potency estimated from few doses,"[14]; compound concentrations: 100 nM and 1000 nM (sheet 'Samples'), CATDS: 1.04770728264292E-2",164 nM
same,potency estimated from few doses,"[7]; compound concentrations: 100 nM and 1000 nM (sheet 'Samples'), CATDS: 1.0869541528388701E-2",148 nM
same,potency estimated from few doses,"[8]; compound concentrations: 100 nM and 1000 nM (sheet 'Samples'), CATDS: 1.35175429318502E-2",84.7 nM
CCn1c(-c2nonc2N)nc2c(C#CC(C)(C)O)nc(CN3CCCC3)cc21 [GSK1000163A],potency estimated from few doses,[11]; CATDS: 0.185643756681795,1430 nM
CONC1=NC(=O)/C(=C/c2ccc3ncccc3c2)S1 [RO4613269-000],potency estimated from few doses,[19]; CATDS: 0.12819898124354101,2200 nM
Cc1cccc(Nc2nc(N[C@H]3CCNC3)ncc2C(N)=O)c1.Cl [GSK2197149A],potency estimated from few doses,[16]; [21],1110 nM
O=C(O)C(F)(F)F.O=c1[nH]ccc2nc(N[C@@H]3CCNC3)nc(Nc3ccc4c(c3)S(=O)(=O)CC4)c12 [GSK2181306A],potency estimated from few doses,"[2]; compound concentrations: 100 nM and 1000 nM (sheet 'Samples'), CATDS: 1.0545767640912401E-2",729 nM
same,potency estimated from few doses,[20]; CATDS: 8.3394959268462601E-3,1620 nM
same,potency estimated from few doses,"[4]; compound concentrations: 100 nM and 1000 nM (sheet 'Samples'), CATDS: 2.4699396499264999E-2",121 nM
same,potency estimated from few doses,"[6]; compound concentrations: 100 nM and 1000 nM (sheet 'Samples'), CATDS: 1.12434649854769E-2",612 nM
same,potency estimated from few doses,[13]; CATDS: 1.5726732073661799E-2,283 nM
same,potency estimated from few doses,[17]; CATDS: 8.9086191917804505E-3,1250 nM
same,potency estimated from few doses,"[7]; compound concentrations: 100 nM and 1000 nM (sheet 'Samples'), CATDS: 8.5840482500919892E-3",1440 nM
same,potency estimated from few doses,"[8]; compound concentrations: 100 nM and 1000 nM (sheet 'Samples'), CATDS: 1.8680668627662898E-2",201 nM
same,potency estimated from few doses,[18]; CATDS: 1.6673452289140401E-2,251 nM
COc1ccc(-c2cc3c(N)ncnc3o2)cc1 [GW642138X],potency estimated from few doses,[20]; CATDS: 0.100903208593323,1800 nM
COc1cc(Nc2nccc(-c3cnn4ncccc34)n2)cc(OC)c1 [GW801372X],potency estimated from few doses,[1]; CATDS: 2.2901948138858801E-2,739 nM
same,potency estimated from few doses,"[14]; compound concentrations: 100 nM and 1000 nM (sheet 'Samples'), CATDS: 4.3233777925034599E-2",142 nM
same,potency estimated from few doses,[15]; CATDS: 1.7083513618659799E-2,2260 nM
COC(=O)c1cccc(NC(=O)NC2CCN(c3ccnc(Nc4cc(OC)c(OC)c(OC)c4)n3)C2)c1 (stereo not drawn) [GSK1379767A],potency estimated from few doses,[20]; CATDS: 9.7469990790668801E-2,1880 nM
same,potency estimated from few doses,[15]; CATDS: 9.3691802712770805E-2,2080 nM
CC(C)Oc1ccc2c(-c3ccnc(Nc4ccc(N5CCN(C)CC5)cc4)n3)cnn2n1 [GW696155X],potency estimated from few doses,[5]; [21],343 nM
same,potency estimated from few doses,[14]; [21],26 nM
NCC(NC(=O)c1cc(-c2cn[nH]c2)c(-c2ccnc3[nH]ccc23)s1)c1ccccc1.NCC(NC(=O)c1cc(-c2cn[nH]c2)c(-c2ccnc3[nH]ccc23)s1)c1ccccc1.O=C(O)C(F)(F)F.O=C(O)C(F)(F)F (stereo not drawn) [GSK1325775A],potency estimated from few doses,[1]; CATDS: 3.5400947915422802E-2,1180 nM
